Results on 17 compounds are retold here after ChEMBL document CHEMBL1961873, “Compounds: GSK PKIS; Assays: Nanosyn kinase panel” (2012).

The structures appear in SMILES notation.

Experiment [1] addresses T1, Mitogen-activated protein kinase 12 (Homo sapiens) (UniProt P53778).
T1 sequence (whole entry): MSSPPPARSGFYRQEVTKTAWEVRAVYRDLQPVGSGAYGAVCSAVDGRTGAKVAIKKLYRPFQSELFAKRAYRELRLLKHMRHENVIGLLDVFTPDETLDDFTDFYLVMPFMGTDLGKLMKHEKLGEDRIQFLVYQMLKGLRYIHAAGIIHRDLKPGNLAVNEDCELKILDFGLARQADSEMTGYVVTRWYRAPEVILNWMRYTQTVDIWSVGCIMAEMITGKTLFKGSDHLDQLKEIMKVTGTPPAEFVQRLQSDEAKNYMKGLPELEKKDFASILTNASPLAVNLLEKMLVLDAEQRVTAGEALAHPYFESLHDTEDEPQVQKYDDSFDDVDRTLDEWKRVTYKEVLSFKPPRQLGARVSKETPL
The note with it: at 1 µM.

In experiment [2] the target is SRSF protein kinase 1 (Homo sapiens) (UniProt Q96SB4). The note with it: at 0.1 µM.
Chain of SRSF protein kinase 1 (Homo sapiens) (Q96SB4 whole entry): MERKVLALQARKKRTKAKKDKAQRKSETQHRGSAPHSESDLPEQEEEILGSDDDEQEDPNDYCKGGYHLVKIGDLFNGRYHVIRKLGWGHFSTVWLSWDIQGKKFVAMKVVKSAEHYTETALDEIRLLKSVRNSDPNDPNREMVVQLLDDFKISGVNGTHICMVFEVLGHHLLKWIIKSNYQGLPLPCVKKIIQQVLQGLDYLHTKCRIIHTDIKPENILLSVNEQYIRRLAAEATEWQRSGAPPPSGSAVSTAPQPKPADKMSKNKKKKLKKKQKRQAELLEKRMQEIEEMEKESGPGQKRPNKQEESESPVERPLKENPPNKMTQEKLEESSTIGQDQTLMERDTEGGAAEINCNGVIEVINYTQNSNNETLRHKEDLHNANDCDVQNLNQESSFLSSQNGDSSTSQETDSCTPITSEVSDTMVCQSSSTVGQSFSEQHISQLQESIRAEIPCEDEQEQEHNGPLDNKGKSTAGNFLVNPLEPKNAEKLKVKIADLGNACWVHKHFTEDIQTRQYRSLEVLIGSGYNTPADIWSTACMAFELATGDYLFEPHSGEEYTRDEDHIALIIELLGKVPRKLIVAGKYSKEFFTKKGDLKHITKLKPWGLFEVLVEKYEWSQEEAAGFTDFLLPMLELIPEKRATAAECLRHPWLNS
The target is the same in experiment [3]. The note with it: at 1 µM.
Experiment [4] deals with Phosphatidylinositol 4,5-bisphosphate 3-kinase catalytic subunit alpha isoform (Homo sapiens) (UniProt P42336). The note with it: at 0.1 µM.
Chain of Phosphatidylinositol 4,5-bisphosphate 3-kinase catalytic subunit alpha isoform (Homo sapiens) (P42336 whole entry, canonical isoform): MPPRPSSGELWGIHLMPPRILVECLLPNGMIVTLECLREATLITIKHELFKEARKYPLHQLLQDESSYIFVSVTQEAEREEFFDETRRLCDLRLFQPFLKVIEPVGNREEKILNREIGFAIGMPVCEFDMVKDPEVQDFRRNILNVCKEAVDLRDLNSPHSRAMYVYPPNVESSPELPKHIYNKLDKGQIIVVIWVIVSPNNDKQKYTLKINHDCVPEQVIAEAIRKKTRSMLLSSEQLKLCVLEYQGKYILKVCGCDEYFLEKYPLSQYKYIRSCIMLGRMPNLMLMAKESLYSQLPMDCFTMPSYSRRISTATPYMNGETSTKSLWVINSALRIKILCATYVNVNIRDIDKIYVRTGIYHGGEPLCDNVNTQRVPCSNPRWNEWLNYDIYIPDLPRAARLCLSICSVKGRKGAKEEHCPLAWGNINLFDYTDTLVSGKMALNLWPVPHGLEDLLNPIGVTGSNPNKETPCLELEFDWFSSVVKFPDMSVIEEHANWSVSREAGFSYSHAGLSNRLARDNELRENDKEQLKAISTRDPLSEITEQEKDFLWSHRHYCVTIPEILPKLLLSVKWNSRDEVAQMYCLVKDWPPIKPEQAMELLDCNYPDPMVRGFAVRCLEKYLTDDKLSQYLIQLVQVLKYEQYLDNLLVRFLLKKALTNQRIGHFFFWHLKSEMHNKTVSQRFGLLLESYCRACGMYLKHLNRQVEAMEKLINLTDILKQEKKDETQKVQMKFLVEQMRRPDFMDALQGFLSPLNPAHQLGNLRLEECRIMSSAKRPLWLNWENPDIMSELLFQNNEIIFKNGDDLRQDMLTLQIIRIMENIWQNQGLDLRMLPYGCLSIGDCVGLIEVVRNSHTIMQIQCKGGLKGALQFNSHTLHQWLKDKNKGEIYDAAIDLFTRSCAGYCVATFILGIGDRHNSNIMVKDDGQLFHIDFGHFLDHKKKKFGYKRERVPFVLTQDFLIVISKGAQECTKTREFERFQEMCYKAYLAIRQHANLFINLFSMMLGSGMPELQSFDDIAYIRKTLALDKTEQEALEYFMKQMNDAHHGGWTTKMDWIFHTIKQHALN
The target is the same in experiment [5]. The note with it: at 1 µM.
For experiment [6], the target named is T2, Phosphatidylinositol 4,5-bisphosphate 3-kinase catalytic subunit delta isoform (Homo sapiens) (UniProt O00329).
T2 sequence (whole entry): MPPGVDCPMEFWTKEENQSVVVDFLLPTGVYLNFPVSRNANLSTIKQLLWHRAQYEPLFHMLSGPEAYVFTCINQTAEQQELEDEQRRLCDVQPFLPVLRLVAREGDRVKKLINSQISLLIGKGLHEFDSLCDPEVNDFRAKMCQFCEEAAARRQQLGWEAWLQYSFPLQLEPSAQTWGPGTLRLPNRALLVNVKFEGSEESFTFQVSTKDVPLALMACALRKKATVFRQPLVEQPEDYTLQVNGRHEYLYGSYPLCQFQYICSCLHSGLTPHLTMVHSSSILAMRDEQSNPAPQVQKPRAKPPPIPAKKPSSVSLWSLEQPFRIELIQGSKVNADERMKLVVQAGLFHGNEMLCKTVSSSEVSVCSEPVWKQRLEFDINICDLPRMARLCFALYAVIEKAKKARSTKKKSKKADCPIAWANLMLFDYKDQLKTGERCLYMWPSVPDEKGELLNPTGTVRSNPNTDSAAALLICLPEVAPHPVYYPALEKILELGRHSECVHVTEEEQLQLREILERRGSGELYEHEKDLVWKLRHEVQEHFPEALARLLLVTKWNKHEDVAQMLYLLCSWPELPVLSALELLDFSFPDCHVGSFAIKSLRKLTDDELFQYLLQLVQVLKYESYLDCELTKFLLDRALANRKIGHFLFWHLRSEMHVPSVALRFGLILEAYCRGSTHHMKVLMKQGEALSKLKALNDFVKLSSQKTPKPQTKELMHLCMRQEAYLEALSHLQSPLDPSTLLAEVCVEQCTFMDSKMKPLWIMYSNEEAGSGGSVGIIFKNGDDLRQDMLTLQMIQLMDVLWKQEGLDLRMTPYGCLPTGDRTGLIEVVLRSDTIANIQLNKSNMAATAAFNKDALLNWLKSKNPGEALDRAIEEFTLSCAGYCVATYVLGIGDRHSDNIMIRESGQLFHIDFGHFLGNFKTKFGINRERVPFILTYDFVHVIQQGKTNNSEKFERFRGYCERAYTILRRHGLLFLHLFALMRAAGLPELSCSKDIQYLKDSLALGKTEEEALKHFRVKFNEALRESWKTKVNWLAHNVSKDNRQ
The note with it: at 0.1 µM.

Experiment [7] addresses T2, Phosphatidylinositol 4,5-bisphosphate 3-kinase catalytic subunit delta isoform (Homo sapiens). The note with it: at 1 µM.
The target of experiment [8] is Phosphatidylinositol 4-kinase beta (Homo sapiens) (UniProt Q9UBF8). The note with it: at 0.1 µM.
Chain of Phosphatidylinositol 4-kinase beta (Homo sapiens) (Q9UBF8 2-816 limits assumed): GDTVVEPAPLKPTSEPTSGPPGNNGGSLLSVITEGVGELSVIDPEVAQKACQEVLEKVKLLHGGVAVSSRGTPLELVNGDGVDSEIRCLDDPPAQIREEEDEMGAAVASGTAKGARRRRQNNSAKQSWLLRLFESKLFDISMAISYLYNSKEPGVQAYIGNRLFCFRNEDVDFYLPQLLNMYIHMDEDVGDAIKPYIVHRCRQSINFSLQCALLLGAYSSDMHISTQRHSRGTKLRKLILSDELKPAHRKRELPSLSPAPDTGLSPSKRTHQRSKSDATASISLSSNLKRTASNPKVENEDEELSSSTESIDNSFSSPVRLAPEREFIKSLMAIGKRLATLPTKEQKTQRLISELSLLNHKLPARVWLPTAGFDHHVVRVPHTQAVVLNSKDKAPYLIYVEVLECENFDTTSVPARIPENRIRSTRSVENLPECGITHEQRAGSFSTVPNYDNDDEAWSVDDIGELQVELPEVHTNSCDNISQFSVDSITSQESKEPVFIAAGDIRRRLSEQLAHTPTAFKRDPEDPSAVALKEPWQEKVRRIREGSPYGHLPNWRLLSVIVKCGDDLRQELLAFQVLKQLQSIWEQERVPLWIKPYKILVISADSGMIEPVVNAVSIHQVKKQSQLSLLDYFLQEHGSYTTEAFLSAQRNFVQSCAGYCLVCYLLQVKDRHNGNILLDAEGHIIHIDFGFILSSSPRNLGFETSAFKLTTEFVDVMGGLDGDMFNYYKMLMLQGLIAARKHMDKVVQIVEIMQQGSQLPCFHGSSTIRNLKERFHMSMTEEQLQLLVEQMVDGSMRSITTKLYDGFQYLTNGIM
The target is the same in experiment [9]. The note with it: at 1 µM.
The target of experiment [10] is Sphingosine kinase 1 (Homo sapiens) (UniProt Q9NYA1). The note with it: at 0.1 µM.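 Note: mean percent inhibition of SPHK1 activity, measured within the GSK PKIS screening panel.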
Chain of Sphingosine kinase 1 (Homo sapiens) (Q9NYA1 whole entry): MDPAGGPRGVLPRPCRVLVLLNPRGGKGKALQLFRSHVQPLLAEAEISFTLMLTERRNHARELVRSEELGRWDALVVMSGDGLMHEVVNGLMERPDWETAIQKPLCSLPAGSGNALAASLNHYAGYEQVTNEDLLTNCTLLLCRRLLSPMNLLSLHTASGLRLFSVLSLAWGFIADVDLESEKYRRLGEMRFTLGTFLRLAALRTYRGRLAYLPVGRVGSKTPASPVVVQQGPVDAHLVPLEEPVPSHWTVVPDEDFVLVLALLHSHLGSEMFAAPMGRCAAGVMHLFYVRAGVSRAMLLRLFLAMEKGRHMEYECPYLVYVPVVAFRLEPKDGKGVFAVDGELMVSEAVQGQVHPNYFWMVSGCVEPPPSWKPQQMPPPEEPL

A word on the inhibition: it is the drop in the measured response relative to a control, in per cent. On to `c1ccc(Oc2ccc(Nc3ncc(-c4ccccc4)o3)cc2)cc1`, for which the inhibition in [1] was 1.07%; in experiment [2] it was -0.83%; in [3] it was 0.96%; in [4], 4.13%; in [5], 5.69%; in [6], 6.64%. Further, the inhibition in experiment [7] is 7.88%; in experiment [8], 2.11%; in [9] it was 4.73%; in experiment [10] it was 0.41%.

Turning to `NS(=O)(=O)c1ccc(N/N=C2\C(=O)Nc3ccc(C(=O)NCCCn4ccnc4)cc32)cc1`, the inhibition in experiment [1] is 2.75%; in experiment [2], -0.49%; in experiment [3], 2.62%; in [4] it was 3.67%; in experiment [5], 4.54%; in [6], 0.52%. Moreover, the inhibition was 2.39% in experiment [7], -5.49% in [9] and 14.8% in experiment [10].

Turning to `N#Cc1ccc(Oc2nccc(-c3c(-c4ccc(F)cc4)ncn3C3CCNCC3)n2)cc1`, the inhibition in [2] was -3.52%; in [3], -3.38%; in experiment [4] it was 5.16%; in experiment [5], 19.6%; in [6] it was 2.8%; in experiment [7], 17.6%. The figures for the inhibition in [8], in experiment [9] and in [10] were 1.26%, 1.85% and 0.59%, respectively.

For the compound `O=C1Nc2ccccc2/C1=C/Nc1ccc(-n2cncn2)cc1`, the inhibition in [1] was 3.66%; in experiment [2], -1.28%; in [3], 1.26%; in [4], 3.26%; in experiment [5], 3.95%; in experiment [6], 1.81%. The inhibition in experiment [7] was 2.88%; in experiment [9] it was -9.88%; in experiment [10], 1.74%.

Turning to `CCS(=O)(=O)c1ccc(OC)c(Nc2ncc(-c3cccc(-c4ccccc4F)c3)o2)c1`, the inhibition in experiment [1] stood at 0.18%; in experiment [2], 0.1%; in experiment [3], 2.33%; in [4] it was 1.85%; in experiment [5] it was 2.73%; in experiment [6] it was 2.24%. Besides, the inhibition in experiment [7] is 5.89%; in [8], -1.01%; in [9], -4.05%; in [10] it was 4.17%.

As to `O=C(Nc1n[nH]c2cc(-c3ccccc3)ccc12)C1CC1`, the inhibition is 3.52% in [1]; -1.71% in [2]; -1.41% in experiment [3]; 2.18% in experiment [4]; 4.34% in experiment [5]; 1.72% in experiment [6]. The inhibition in [7] is 4.03%; in experiment [8], -5.9%; in [9] it was 0.66%; in [10], -0.8%.

With `COc1ccc(C2=C(N3CCc4ccccc43)C(=O)NC2=O)cc1`, the inhibition in [1] was 3.4%; in experiment [2], -1.12%; in experiment [3], 0.76%; in experiment [4], 6.53%; in [5] it was 12.6%; in experiment [6] it was 5.26%. The inhibition in experiment [7] was 9.11%; in experiment [8], 3.23%; in [9] it was -7.57%; in experiment [10], 0.25%.

Take `COc1cccc(-n2cnc3c(N/N=C/c4ccncc4)ncnc32)c1`: the inhibition in experiment [1] was -1.27%; in [2], 1.41%; in [3], 4.2%; in [4], -0.19%; in experiment [5], -3.79%; in [6] it was -1.29%. The inhibition in [7] is -2.3%; in [8], 5.84%; in experiment [9], -1.85%; in experiment [10] it was -0.37%.

Take `FC(F)(F)c1cccc(Nc2nccc(-c3cnn4nc(-c5ccccc5)ccc34)n2)c1`: the inhibition in experiment [1] was 1.51%; in experiment [2], -2.07%; in [3], -0.92%; in experiment [4], 2.52%; in experiment [5], 8.98%; in experiment [6] it was -0.34%. In addition, the inhibition is 8.75% in experiment [7], -0.22% in experiment [8], -1.63% in experiment [9] and 1.87% in [10].

Take `O=C1Nc2ccc(I)cc2C1=Cc1cc(Br)c(O)c(Br)c1`: the inhibition in [1] was 6.31%; in [2], -3.87%; in experiment [3] it was -2.51%; in experiment [4] it was 6.08%; in experiment [5] it was 23.5%; in [8] it was -3.41%. In addition, the inhibition is 32.6% in experiment [9] and -1.83% in experiment [10].

`c1ccc(-c2n[nH]cc2-c2ccnc(-c3ccc(OCCN4CCOCC4)cc3)c2)nc1`: the inhibition in experiment [1] is 0.29%; in experiment [2], 2.99%; in [3], -0.67%; in experiment [4], 0.37%; in experiment [5] it was 0.17%; in [6] it was 2.7%. In addition, the inhibition was 3.02% in experiment [7], -0.93% in experiment [8], -1.19% in experiment [9] and -5.06% in [10].

For the compound `NC(=O)Cc1ccccc1Oc1nccc(-c2c(-c3ccc(F)cc3)ncn2C2CCNCC2)n1`, the inhibition in [2] was -2.64%; in experiment [3] it was -4.17%; in experiment [4] it was 1.29%; in experiment [5], 3.49%; in [6] it was 2.67%; in experiment [7] it was 2.58%. The inhibition in experiment [8] was -0.45%; in experiment [9], 3.25%; in experiment [10], -2.17%.

In the case of `C#Cc1cccc(Nc2ncnc3ccc(OCCCCNCCS(C)(=O)=O)cc23)c1`, the inhibition in experiment [1] was 3.54%; in experiment [2], -1.38%; in experiment [3], -0.94%; in experiment [4], 5%; in experiment [5], 4.83%; in experiment [6], 2.6%. Also, the inhibition in [7] is 5.7%; in experiment [8] it was -2.49%; in experiment [9], -1.03%; in experiment [10], 5.65%.

Take `Fc1ccc(-c2ncn(C3CCNCC3)c2-c2ccnc(Oc3ccc4c(c3)OCO4)n2)cc1`: the inhibition in [2] is -1.04%; in [3] it was 0.51%; in [4] it was 4.23%; in experiment [5], 4.92%; in experiment [6], 0.82%; in experiment [7], 3.24%. Moreover, the inhibition in [8] stood at 2.26%; in experiment [9], 4.42%; in experiment [10], 1.03%.

`O=C(NCC1CC1)c1ccc(-c2cccc(C(=O)NC3CC3)c2)cc1`: the inhibition in experiment [1] was 1.8%; in [2], -1.5%; in [3] it was -3.41%; in experiment [4] it was 1.61%; in experiment [5], 1.53%; in experiment [6] it was 1.94%. Besides, the inhibition in experiment [7] is 2.38%; in [8], -4.62%; in [9], -1.95%; in [10], 0.53%.

Take `Clc1ccc(CNc2nccc(-c3cnn4ncccc34)n2)cc1`: the inhibition in [1] is 1.18%; in [2], 0.9%; in experiment [3], 1.1%; in [4], -1.31%; in [5], 0.56%; in experiment [6], -0.61%. Further, the inhibition was 1.79% in [7], 2.18% in experiment [8], 1.28% in experiment [9] and -0.17% in experiment [10].

With `C/C(Nc1ccc(S(N)(=O)=O)cc1)=C1/C(=O)Nc2ccccc21`, the inhibition in experiment [1] was -1.66%; in experiment [2], 2.04%; in experiment [3], 1.41%; in [4] it was 0.42%; in experiment [5], 1.42%; in experiment [6], 2.42%. The inhibition in [7] is 3.52%; in experiment [8], -1.12%; in experiment [9] it was -0.13%; in experiment [10] it was -1.38%.
